For 43 compounds, GFP+ MAC1+ double positive, outcome and normalized GFP-positive differentiation results are on record in PubChem BioAssay AID624256 (NMMLSC, 2012).

The structures appear in SMILES notation. About 3,700 (1%) of roughly 360,000 compounds were called active. Another 2% or so got no clear call; they are omitted.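 The calls were made as follows: active = normalized GFP-positive differentiation at or above the plate's own cutoff, the solvent-only control mean plus 3 SD; inconclusive = no clear call, values can overlap the other calls; inactive = the rest.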 Shown is part of a subset that was picked to be rich in actives.

A short description of the assay: induction of myeloid progenitor differentiation, primary screen, cell-based, flow cytometry, MLPCN library (AID 624256).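 As to GFP+ MAC1+ double positive: cells exposed to compound for four days before flow analysis.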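 As to normalized GFP-positive differentiation: cells exposed to compound for four days before flow analysis; 0% = DMSO wells and 100% = fulvestrant positive control at 5 µM.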 As to conditions: ER-HoxA9 myeloid progenitors, lysozyme-GFP differentiation, at 10 µM; GFP+ MAC1+ double positive: measured here: differentiation confirmed by MAC1 staining, stronger effect = higher value; normalized GFP-positive differentiation: stronger effect = higher value. A general note: Flow cytometry measures light scatter and fluorescence of single cells or particles in a stream.
As for `O=C(NCCS(=O)(=O)N1CCN(c2ccccc2F)CC1)c1ccc(Br)o1`, the GFP+ MAC1+ double positive was 2.9% and the compound was called inactive.

In the case of `CNc1nc(=O)n(C2CCCO2)cc1C` (stereo unspecified), the GFP+ MAC1+ double positive worked out at 23.7% and the normalized GFP-positive differentiation was 172% (active).

Turning to `Cc1ccc(C2CC(c3cccc(NS(C)(=O)=O)c3)=NN2S(C)(=O)=O)cc1` (stereo unspecified), the GFP+ MAC1+ double positive was 0.5% and the compound was called inactive.

Regarding `COCCn1c(=S)[nH]c2cc(C(=O)NCCc3ccc(OC)c(OC)c3)ccc2c1=O`, the GFP+ MAC1+ double positive came out at 2.7% and the outcome was inactive.

Turning to `O=C(N[C@@H](Cc1ccccc1)C(=O)OCc1ccccc1)c1nc[nH]c1C(=O)N[C@@H](Cc1ccccc1)C(=O)OCc1ccccc1`, the GFP+ MAC1+ double positive was determined as 0.2% and the compound was classed as inactive.

`CN(CCOc1ccccc1)C(=O)c1cc(-c2ccco2)nc2ccccc12`: the GFP+ MAC1+ double positive worked out at 1.1% and the call was inactive.

Regarding `O=C1Nc2ccc(Br)cc2/C1=N/N=C/C1=C(N2CCOCC2)C(=C\c2ccccc2)/CC1`, the GFP+ MAC1+ double positive was found to be 0.4% and the outcome was inactive.

Take `OC[C@@H]1CN(Cc2ccncc2)C[C@H](n2cnc3c(N4CCN(c5ccccc5)CC4)ncnc32)O1`: the GFP+ MAC1+ double positive was determined as 1.1% and the outcome was inactive.

Take `N#CCCN(C(=O)COC(=O)c1ccc(S(=O)(=O)N2CCCCCC2)cc1)c1ccccc1`: the GFP+ MAC1+ double positive worked out at 0.7% and the compound was called inactive.

On to `COc1ccc2nc(N3CCN(C(=O)c4ccc([N+](=O)[O-])o4)CC3)sc2c1`, for which the GFP+ MAC1+ double positive came out at 7.3% and the normalized GFP-positive differentiation is 33.6% (active).

`COc1cc(NC(=O)c2cccs2)ccc1NC(=O)c1ccccc1Cl`: the GFP+ MAC1+ double positive amounted to 0.6% and the compound was called inactive.

`CCOC(=O)c1cc2cc(OC)ccc2n1C1CCN(C)CC1`: the GFP+ MAC1+ double positive came out at 0.3% and the result was inactive.

In the case of `Cc1cccc(OCC(=O)Nc2ccccc2F)c1`, the GFP+ MAC1+ double positive worked out at 0.3% and the call was inactive.

`COC(=O)[C@@]1(Sc2ccc(C)cc2)CC(=O)N(c2cccc(SC)c2)[C@@H]1c1ccccc1`: the GFP+ MAC1+ double positive turned out to be 0.4% and the result was inactive.

Regarding `Cc1ccc(C2=CSC3=NS(=O)(=O)CCN23)cc1C`, the GFP+ MAC1+ double positive turned out to be 4.9% and the normalized GFP-positive differentiation was 25% (active).

As for `Cc1ccc(COc2ccc(/C=N/NC(=O)CN3CCCCC3)cc2)cc1`, the GFP+ MAC1+ double positive was 0.2% and the compound was called inactive.

As to `COc1ccc(C(C(=O)Nc2c(C)cccc2C)N2CCN(c3ccc(C)cc3)CC2)cc1` (stereo unspecified), the GFP+ MAC1+ double positive turned out to be 2% and the outcome was inactive.

On to `Cc1ccc(C(=O)Cn2cccn2)cc1`, for which the GFP+ MAC1+ double positive was found to be 0.3% and the result was inactive.

`CC1=C(C(=O)N(C(C)C)C(C)C)CC(CC(=O)NCC2CCCCC2)C(=O)N1Cc1ccccc1` (stereo unspecified): the GFP+ MAC1+ double positive is 0.3% and the outcome was inactive.

`CS(=O)(=O)N1CCN(c2ccc(C(=O)NC3C4CC5CC(C4)CC3C5)cc2[N+](=O)[O-])CC1` (stereo unspecified): the GFP+ MAC1+ double positive is 1% and the outcome was inactive.

`N#CCCN(C(=O)COC(=O)c1ccc2c(c1)OCCO2)c1ccccc1`: the GFP+ MAC1+ double positive is 0.7% and the compound was classed as inactive.

For the compound `CCCCn1c(N)c(N(CC)C(=O)c2ccc(N(C)S(=O)(=O)c3ccc(C)cc3)cc2)c(=O)[nH]c1=O`, the GFP+ MAC1+ double positive stood at 1.1% and the compound was called inactive.

For the compound `CCN(CC)S(=O)(=O)c1ccc(N2CCOCC2)c(NC(=O)c2ccc(=O)n(C)n2)c1`, the GFP+ MAC1+ double positive was 0.1% and the outcome was inactive.

Consider `COc1ccc(OC)c(CN2C(=O)CCC2(C)c2nnnn2Cc2ccccc2)c1` (stereo unspecified), for which the GFP+ MAC1+ double positive stood at 0.7% and the compound was called inactive.

As for `Cc1ccc2[nH]c3c(=O)n(Cc4ccccn4)cnc3c2c1`, the GFP+ MAC1+ double positive was 3% and the compound was classed as inactive.

`O=C(CN1C(=O)CSC1=O)N1CCCC(Nc2ccc(F)cc2)C1` (stereo unspecified): the GFP+ MAC1+ double positive was determined as 0.7% and the compound was called inactive.

Consider `CC1(C(=O)Nc2ccc3c(c2)OCCO3)CSCC(=O)N1CCOc1ccccc1` (stereo unspecified), for which the GFP+ MAC1+ double positive came out at 3.3% and the call was inactive.

For `CC(C)(C)C1C/C(=C/c2ccco2)C(=O)/C(=C/c2ccco2)C1` (stereo unspecified), the GFP+ MAC1+ double positive was determined as 0.5% and the normalized GFP-positive differentiation was 92.8% (active).

Regarding `Cc1ccc(NC(=O)c2ccc(S(=O)(=O)NCC3CCCO3)cc2)cc1C` (stereo unspecified), the GFP+ MAC1+ double positive was 0.8% and the result was inactive.

Consider `Cc1ccc(Nc2nnc(SC(C)C(=O)NC3CC3)s2)cc1` (stereo unspecified), for which the GFP+ MAC1+ double positive came out at 0.7% and the call was inactive.

In the case of `Cc1cccc(CC2(O)C(=O)Nc3ccccc32)n1` (stereo unspecified), the GFP+ MAC1+ double positive is 29.8% and the normalized GFP-positive differentiation is 367% (active).

Consider `CCN(C(=O)COC(=O)c1ccccc1O)c1cccc2ccccc12`, for which the GFP+ MAC1+ double positive came to 0.7% and the normalized GFP-positive differentiation was 11.2% (active).

With `COc1ccc(CCNC(=O)/C(C#N)=C2\N=C(NC(=O)c3cccs3)c3ccccc32)cc1`, the GFP+ MAC1+ double positive stood at 0.9% and the normalized GFP-positive differentiation is 28.9% (active).

Turning to `O=C(NCc1ccc(F)cc1)c1cc(C2CCCCN2C(=O)C2CCCCC2)on1` (stereo unspecified), the GFP+ MAC1+ double positive was determined as 1.3% and the compound was called inactive.

Take `COc1ccc(CC(N)c2csc(NC(=O)NC(c3ccccc3)c3ccccc3)n2)cc1` (stereo unspecified): the GFP+ MAC1+ double positive was 1.7% and the outcome was inactive.

For `COc1cccc(-c2noc(C3CCCN(C(=O)c4ccc(F)cc4)C3)n2)c1` (stereo unspecified), the GFP+ MAC1+ double positive was found to be 1.2% and the compound was called inactive.

In the case of `CCc1ccc(CN(C)C(=O)CCc2nnc(-c3ccc(-c4ccccc4)cc3)o2)nc1`, the GFP+ MAC1+ double positive turned out to be 0.1% and the compound was classed as inactive.

As to `O=C(N/N=C/c1ccccc1O)/C(=C/c1ccccc1)CCO`, the GFP+ MAC1+ double positive was 4.1% and the normalized GFP-positive differentiation is 31.5% (active).

For the compound `CC(C)CNC(=O)COC(=O)/C=C/c1ccccc1[N+](=O)[O-]`, the GFP+ MAC1+ double positive came to 4.9% and the normalized GFP-positive differentiation was 14.3% (active).

In the case of `COc1cccc(/C=C2\Sc3ccc(C(=O)NCC4CCCO4)cc3N(C)C2=O)c1` (stereo unspecified), the GFP+ MAC1+ double positive came to 3.7% and the outcome was inactive.

As to `CC#CC[N+](C)(C)CCCCCC`, the GFP+ MAC1+ double positive is 1.6% and the normalized GFP-positive differentiation is 19.3% (active).

As for `Cc1ccc(-c2c(N)nc3ncccn23)cc1`, the GFP+ MAC1+ double positive is 1.5% and the compound was called inactive.

Take `CCOC(=O)c1ccc(-c2ccc3ncnc(N(C)Cc4sccc4C)c3c2)o1`: the GFP+ MAC1+ double positive was 2% and the compound was called inactive.
